# Data taken from the OligoGym collection.
# Target: SRC
# Assay: pooled miR-30 sensor sort-seq; sequence = guide strand
# Details: shRNA
# Also: reference of the scale not given here.
row,Sequence,sensor-assay potency score (higher = more potent)
1,TGAAGGACAGGTCTGTCTCCGT,-0.405
2,TAGACTCATAGTCATAGAGGGC,-1.02
3,TTGAAGGACAGGTCTGTCTCCG,0.367
4,TCGTGGTCTCACTTTCTCGCAC,-0.731
5,TCTGTGTTGTTGACAATCTGGA,0.0722
6,TGTCTGTCCTGTGCTGAGCGAG,-1.15
7,TCCGACTTGATGGTGAAGCGGC,-0.784

# Target: SREBF2
# Assay: as above
# Details: shRNA
row,Sequence,sensor-assay potency score (higher = more potent)
1,TTTATGATTGACCTGCTGCAAG,-1.02
2,ATTACTGACAAATTGCAGCATC,-0.795
3,TTCACAGCTCTCTTCTTCCTGG,0.117
4,TTAACAATCATCTGCTGGCAGT,-1.13
5,TAAAATGAGAGCGCACAGCTGC,-0.945
6,TTGATTACTGACAAATTGCAGC,-0.488
7,TTTGATGTAATCAATGGCCTTC,0.209
8,TTAGCTTCGTCTTCAAAGCCTG,-0.243
9,TCGAATGACAGGACACTGCGGC,-0.313
10,TCATGCAGGAACACCTTGCGGT,0.123
11,TAGCTTCGTCTTCAAAGCCTGC,-1.4

# Target: SRPK1
# Assay: as above
# Details: shRNA
row,Sequence,sensor-assay potency score (higher = more potent)
1,TTATAGGTGTACAAGAGTCTGT,-0.536
2,TTCCATAAGCGTTTGATCCTGG,0.385
3,TTTAAAGTCATCTAGTAGTTGA,-0.439
4,TTCGCTTCTCTAGTAATTCTGC,0.131
5,ATCTAGTAGTTGAACAACCATT,-1.39
6,TAGTTGAACAACCATTTCTCTA,-1.08
7,TATTCTTTGACATTTTGTCAGC,-0.83
8,TAACTTTCGGATCACATGGTAT,-1.15
9,TACAATAATCATTAGGATCTTC,-0.347
10,TATGTGTTCCATTAACTCCTGA,-0.508
11,TAGCATTATGTAGATCCTCTTT,-0.224
12,TTTGATGATCCACTTGAGCAGA,-0.465

# Target: SRSF11
# Assay: as above
# Details: shRNA
row,Sequence,sensor-assay potency score (higher = more potent)
1,TAGAACGTGATCTTGATCTTGA,0.589
2,TAAGCTTCAGCAACTGATCTGC,0.509
3,TAACAGGAGCTTTATAACCATT,-1.45
4,TTCTTTACTAGAGGTATCCGAT,-0.524
5,TTAGGGACTGTGCTTCTCGTAC,-0.978
6,TTGCACTTCTAGAACGTCTGGC,0.928
7,TACATCTTTATCACTCTCTGAT,0.584
8,TTTGTCTTTATCTTTCTTCTTC,0.407
9,TCTTCTTGCTTGTTGATCGTTC,0.0447
10,TTGATCTTGAATGCCTTCTTTT,-0.673
